Compound activity deposited in PubChem BioAssay by National Center for Advancing Translational Sciences (NCATS).
Shown are actives, neighbours in structure and some others; about 2.4% of the full set was active somewhere.
TRHR PAM = allosterically enhances the human TRH receptor. TRHR cells, fluo-8 calcium fluorescence, EC20 TRH enhancement. P34981. 360,000 tested, 0.66% active. enhancement, % at 2 µM; in the data active = enhancement above about 30%; also: 0% is about no effect
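TRHR-expressing cells loaded with fluo-8 calcium dye were read kinetically (ex 480/em 530) during compound addition, then stimulated with an EC20 of TRH (10 nM final). Enhancement of the Gq-mediated intracellular calcium response was scored.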
HEK293 tox = cytotoxicity in counter-screen for GLP-1R inverse agonists. Potency, µM (doses to about 38.3 µM), without a hit: at the highest dose activity change, negative = inhibition, actives largely listed as inhibitors. 410,000 tested, 0.13% active. HEK293 cAMP-luciferase reporter cells, luminescence, 24 h;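 also: loss of luciferase light is scored as toxicity; potency is read from the fitted curve at half-maximal effect; % is scaled to controls: 0 for no effect and ±100 for the full control effect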
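Seeding density was 200 cells/uL; after overnight-length (12 h) culture, 23 nL compounds went on for 24 h at 37 °C. Readout used a luciferase detection reagent, luminescence taken after 12 min at room temperature.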
GLP-1R inv ag = inverse agonists of human GLP-1 receptor; P43220; HEK293 GLP-1R CRE-luciferase, luminescence, 24 h; GLP-1R form is constitutively active; Potency, µM (highest dose often 38.3 µM), without a hit: at the top dose activity change, negative = inhibition, usual class: inhibitors; 410,000 tested, 1.6% active; also: potency is read from the fitted curve at half-maximal effect; % is scaled to controls: 0 for no effect and ±100 for the full control effect; nearly all actives have a fitted effect of over 55% in size
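Inverse agonism was detected as reduced cAMP-driven luciferase luminescence after 24 h compound treatment. The cells were HEK293 clones expressing constitutively active human GLP-1R with the reporter. Reporter-only and GPR119 cell lines served as counterscreen controls.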
PTHR1 ag = agonists of human PTHR1 parathyroid hormone receptor. Potency, µM (series often up to 115 µM), without a hit: at the top dose activation, hits mostly activators. 410,000 tested, 0.075% active. HEK293 GP2 PTHR1 cells, GloSensor cAMP luminescence, 1 h. Q03431; also: potency is read from the fitted curve at half-maximal effect; nearly all actives have a fitted effect of over 55% in size
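HEK-293-derived GP2 cells expressing PTHR1 and a GloSensor cAMP reporter, 3,000/well, plated overnight, given luciferin plus IBMX (each 0.5 mM as added) for 1 h at 37 °C, then compound for 1 h at 37 °C. Luminescence was read after 15 min at room temperature.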
GLP-1R agonist = GLP-1 receptor (human) agonism. P43220. HEK293 GLP-1R CRE-luciferase, luminescence, 4-6 h; cells express a hypersensitive GLP-1R form. Potency, µM (doses to about 45.6 µM), for the others: at the highest dose activation, usual class: activators. 380,000 tested, 0.007% active; also: potency is read from the fitted curve at half-maximal effect; % of control where 0% means no effect
TRHR ag = activates the human TRH receptor. TRHR cells, calcium flux fluo-8, FDSS agonist mode. activation, % at 2 µM. 360,000 tested, 0.18% active; in the data active = activation above about 30%; also: 0% is about no effect
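Read-out: compound-evoked intracellular calcium rise in TRHR cells, fluo-8 dye, kinetic FDSS fluorescence at 1 s/cycle following a 10-cycle baseline. Cells cultured overnight before dye loading (30 min–1.5 h, RT).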
* hit, by the source's call; [ ] = dose if it differs, or a comment. Unless noted, calls follow the shape of the dose curve; as a rule, active = well fitted curve in the direction sought with a large enough effect; inconclusive = small, poorly fitted or top-dose-only effect, or another doubt; inactive = no such curve, though single readings can be large; an effect the other way counts as inactive or inconclusive.

`COc1ccc(C(=O)NC(C(=O)NCc2ccccc2OC)C(C)C)cc1` (configuration not stated) gave TRHR PAM -3, HEK293 tox 1%, GLP-1R inv ag 0%, PTHR1 ag -38%, GLP-1R agonist 4% and TRHR ag 1.
`COc1ccc(C(c2nnnn2C2CCCC2)N2CCC(C)CC2)c(OC)c1` (configuration not stated) gave TRHR PAM -7, HEK293 tox -7%, GLP-1R inv ag 10µM*, PTHR1 ag -29%, GLP-1R agonist 6% and TRHR ag -2.
Screening COc1ccc(CCNC(=O)CC(Cc2ccccc2)C(=O)O)cc1OC (configuration not stated) returned TRHR PAM 6, HEK293 tox -2%, GLP-1R inv ag 7%, PTHR1 ag inactive, GLP-1R agonist 2% and TRHR ag 1.
Screening N#C/C(=C\c1ccccn1)c1nc2ccccc2s1 returned TRHR PAM 3, HEK293 tox 79%, GLP-1R inv ag 14%, PTHR1 ag -14%, GLP-1R agonist 21% and TRHR ag 45*.
Screening CC(=O)N1c2ccccc2C(=O)C1N1CCN(c2cccc(Cl)c2)CC1 (configuration not stated) returned TRHR PAM 0, HEK293 tox 19%, GLP-1R inv ag 12%, PTHR1 ag inactive and TRHR ag 0.
CCOc1cccc(CN2CCCC(N3CCN(c4cccc(Cl)c4)CC3)C2)c1O (configuration not stated) was read as TRHR PAM -2, HEK293 tox -21%, GLP-1R inv ag 10µM*, PTHR1 ag -9%, GLP-1R agonist -3% and TRHR ag -1.
CCOc1ccc(/C=C(\C#N)C(=O)c2c(C)[nH]c3ccccc23)cc1OC was read as TRHR PAM 36*, HEK293 tox 25%, GLP-1R inv ag 56%, PTHR1 ag -11%, GLP-1R agonist 18% and TRHR ag 1.
`Cc1ccc(S(=O)(=O)N(C)c2ccc3sc(C)nc3c2)cc1` gave TRHR PAM 38*, HEK293 tox -2%, GLP-1R inv ag inconclusive, PTHR1 ag -5%, GLP-1R agonist 1% and TRHR ag -1.
Screening Cc1nnc(N/N=C/c2ccccc2F)n1N returned TRHR PAM 6, HEK293 tox -15%, GLP-1R inv ag 20%, PTHR1 ag inactive, GLP-1R agonist 5% and TRHR ag 1.
For C=CCOc1ccc(C2C(C(=O)c3cccs3)=C(O)C(=O)N2c2nnc(C)s2)cc1 (configuration not stated) the results were HEK293 tox -10%, GLP-1R inv ag 25%, PTHR1 ag -22% and GLP-1R agonist 2%.
Cc1cc(C)n(CCN(C)C(=O)c2cc(COc3c(F)cccc3F)on2)n1 was read as TRHR PAM 9, HEK293 tox -7%, GLP-1R inv ag -2%, PTHR1 ag inactive, GLP-1R agonist 12% and TRHR ag -2.
For Cn1c(CO)cnc1S(=O)(=O)Cc1c(Cl)cccc1Cl the results were TRHR PAM 12, HEK293 tox 0%, GLP-1R inv ag -11%, PTHR1 ag inactive, GLP-1R agonist -2% and TRHR ag 1.
`CC(Oc1ccc(Cl)cc1Cl)C(=O)NC(=S)N1CCc2ccccc21` (configuration not stated) gave TRHR PAM -2, HEK293 tox inconclusive, GLP-1R inv ag 10µM*, PTHR1 ag -1%, GLP-1R agonist -12% and TRHR ag 0.
C[C@@]12C(=O)N(c3ccc(F)cc3)C(=O)N1[C@@H]1c3ccccc3OC[C@@H]1[C@H]2c1ccccc1 was read as TRHR PAM -5, HEK293 tox -6%, GLP-1R inv ag 10µM*, PTHR1 ag 14%, GLP-1R agonist 0% and TRHR ag 0.
For CCOC(=O)c1c(C)[nH]c(C)c1C(=O)CSc1nc2ccccc2c(=O)n1-c1ccc(CC)cc1 the results were TRHR PAM 0, HEK293 tox -12%, GLP-1R inv ag 10µM*, PTHR1 ag -11%, GLP-1R agonist 9% and TRHR ag 1.
